This passage reports Potency and activity (max response) results from PubChem BioAssay (NCATS).

Values joined by “and” are separate entries in the source; they are usually repeats but may differ in a detail not shown here. Identical values can stand only once. Inconclusive results are not listed. A number with no mark means an inactive call. Active and inactive are the calls of the source. Calls come from the whole dose curve; as a rule, active = well fitted curve in the direction sought with a large enough effect; inconclusive = small, poorly fitted or top-dose-only effect, or another doubt; inactive = no such curve, though single readings can be large; an effect the other way counts as inactive or inconclusive.

Assay [1] can be described thus: Quantitative highthroughput screen to assess conditional lethalithy of NOMO1 cells grown in RPMI1640 with untreated serum (RPMI+s) (AID 1963876).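 For viability: 100% = DMSO wells and 0% = empty wells without cells.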 Note: nearly all actives have a fitted effect of over 35% in size. Note: potency is the fitted concentration of half-maximal effect. In a few lines:
(§1)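 Each medium arm—HPLM with 10% dialyzed FBS, or RPMI1640 with 5 mM glucose and 10% untreated or dialyzed FBS—was screened against an 11-point, 3-fold compound titration for 48 h at 37 °C, with CellTiter-Glo luminescence as endpoint.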

Assay [2] in a line: Quantitative highthroughput screen to assess conditional lethalithy of NOMO1 cells grown in RPMI1640 with dialyzed fetal bovine serum (RPMI+ds) (AID 1963877).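 For viability: series mostly up to about 46 µM; 100% = DMSO control wells and 0% = empty wells.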 Note: nearly all actives have a fitted effect of over 30% in size. Note: potency is the fitted concentration of half-maximal effect. In a few lines: as §1
Assay [3] can be described thus: Quantitative highthroughput screen to assess conditional lethalithy of NOMO1 cells grown in Human Plasma-Like Medium with dialyzed fetal bovine serum (HPLM+ds) (AID 1963878).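 For viability: 100% = DMSO wells and 0% = empty wells on each plate.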 Note: nearly all actives have a fitted effect of over 35% in size. Note: potency is the fitted concentration of half-maximal effect. In a few lines:
as §1

Assay [4] can be described thus: Quantitative highthroughput screen to assess conditional lethalithy of P12 Ichikawa cells grown in Human Plasma-Like Medium with dialyzed fetal bovine serum (HPLM+ds) (AID 1963879). For viability: series mostly up to about 46 µM. Note: nearly all actives have a fitted effect of over 35% in size. Note: potency is the fitted concentration of half-maximal effect. To be noted: Potency: viability. In a few lines:
as §1

Assay [5] can be described thus: Quantitative highthroughput screen to assess conditional lethalithy of P12 Ichikawa cells grown in RPMI1640 with dialyzed fetal bovine serum (RPMI+ds) (AID 1963880).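 Note: 100% = DMSO wells and 0% = empty wells on each plate; nearly all actives have a fitted effect of over 35% in size.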 To be noted: Potency: P12-Ichikawa viability. In a few lines:
as §1

The nature of assay [6]: Quantitative highthroughput screen to assess conditional lethalithy of SEM cells grown in Human Plasma-Like Medium with dialyzed fetal bovine serum (HPLM+ds) (AID 1963882). For viability: series mostly up to about 46 µM. Note: nearly all actives have a fitted effect of over 35% in size. Note: potency is the fitted concentration of half-maximal effect. In a few lines: as §1
Assay [7] in a line: Quantitative highthroughput screen to assess conditional lethalithy of SEM cells grown in RPMI1640 with unreated serum (RPMI+s) (AID 1963883).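 For viability: 100% = DMSO wells and 0% = empty wells without cells.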 Note: nearly all actives have a fitted effect of over 35% in size. Note: potency is the fitted concentration of half-maximal effect. In a few lines: as §1
The nature of assay [8]: Quantitative highthroughput screen to assess conditional lethalithy of SEM cells grown in RPMI1640 with dialyzed fetal bovine serum (RPMI+ds) (AID 1963884).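 For viability: series mostly up to about 46 µM; 100% = DMSO control wells and 0% = empty wells without cells.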 Note: nearly all actives have a fitted effect of over 35% in size. Note: potency is the fitted concentration of half-maximal effect. In a few lines:
as §1

Assay [9] in a line: Quantitative highthroughput screen to assess conditional lethalithy of P12 Ichikawa cells grown in RPMI1640 with untreated serum (RPMI+s) (AID 1963881).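 For viability: series mostly up to about 46 µM; 100% = DMSO wells and 0% = empty wells without cells.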 Note: nearly all actives have a fitted effect of over 35% in size. Note: potency is the fitted concentration of half-maximal effect. To be noted: Potency: viability. In a few lines:
as §1

Assay [10] is described as follows: Cellular viability qHTS for adrenocortical cancer (ACC) cell line SW-13 (AID 1963989).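 Note: cells grown in serum-free medium with ITS supplement; % is set by controls: 0 for no effect and ±100 for the full control effect; nearly all actives have a fitted effect of over 65% in size.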 To be noted: SW-13 ACC cells viability, CellTiter-Glo, 48 h; activity (max response): active compounds read low. In a few lines: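 48 h treatment, SW-13 in ITS/DMEM serum-free; doses up to 46 uM; readout CellTiter-Glo luminescence; curve fit four-parameter logistic.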
On the technique in general: In qHTS, concentration-response curves come from the screen itself.

A short description of assay [11]: Cellular viability qHTS for adrenocortical cancer (ACC) cell line NCI-H295R (AID 1963990).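 Note: 0% = DMSO only wells and -100% = full killing with cytotoxic reference compound; nearly all actives have a fitted effect of over 60% in size.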 In a few lines:
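Compound titrations (up to 46 uM final) are applied to NCI-H295R cultures for 48 h at 37C. Viable cell number is estimated by CellTiter-Glo signal, normalised to DMSO and doxorubicin controls.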

Consider `CC(=O)[C@H]1CC[C@H]2[C@@H]3CCC4=CC(=O)CC[C@]4(C)[C@H]3CC[C@]12C`, for which the Potency result in [1], in assay [2], in assay [3], in assay [4], in assay [5] and in assay [6] was “inactive” in each case. Moreover, in assay [7], the Potency result is “inactive”.
Take `Cc1cc(OCCCc2c(C(=O)O)n(Cc3cccnc3)c3c(-c4c(COc5ccc(N6CCN([S+](C)(=O)[O-])CC6)cc5)nn(C)c4C)cccc23)cc(C)c1Cl`: the Potency entry in [1], in assay [2], in [3], in [4], in assay [5] and in [6] was “inactive” each time.
In the case of `Clc1ccc(CCC(Cn2ccnc2)Sc2c(Cl)cccc2Cl)cc1` (centres undefined), the Potency entry in assay [1], in [2], in [3], in [4], in assay [5] and in assay [6] was “inactive” in each case.
Consider `Cc1cc(C=c2sc3nc4ccccc4n3c2=O)c(C)n1-c1ccccc1`, for which the Potency entry in assay [1], in assay [2], in [3], in assay [4], in assay [5] and in assay [6] was “inactive” in each case. Further, the Potency entry in [7] and in assay [8] was “inactive” in each case.
With `N#CC(=C(O)c1ccc(Cl)cc1Cl)c1nc2cc(Cl)ccc2c(=O)[nH]1`, the Potency result in [1], in assay [2], in assay [3], in [4], in assay [9] and in [6] was “inactive” in each case. Also, the Potency result in assay [7] and in [8] was “inactive” each time.
In the case of `O=C1NC(=O)C(=Cc2ccc3nccnc3c2)S1`, the Potency entry in assay [1], in [2], in [3], in assay [4], in assay [9] and in assay [6] was “inactive” in each case. Also, the Potency entry in [7] and in assay [8] was “inactive” in each case.
As to `CC(C)(O)CC[C@@H](O)[C@](C)(O)[C@H]1CC[C@@]2(O)C3=CC(=O)[C@@H]4C[C@@H](O)[C@@H](O)C[C@]4(C)[C@@H]3CC[C@]12C`, the Potency result in assay [1], in assay [2], in assay [3], in [4], in assay [5] and in assay [6] was “inactive” in each case. For the same compound, the Potency result in assay [7] and in assay [8] was “inactive” throughout.
`Cc1oncc1C(=O)Nc1ccc(C(F)(F)F)cc1`: the Potency entry in assay [1], in [2], in assay [3], in assay [4], in [9] and in [6] was “inactive” throughout. Also, the Potency result in [7] and in assay [11] was “inactive” in each case. In addition, in assay [10], the activity (max response) was -12.3% and -17.5%.
Take `C[C@]12CCC3c4ccc(O)cc4CCC3C1CCC2=O` (some centres undefined): the Potency entry in assay [1], in [2], in assay [3], in [4], in assay [9] and in assay [7] was “inactive” each time. Also, in assay [11], the Potency entry is “inactive”. Also, the activity (max response) in assay [10] was -21%.
With `C[C@]12CCC(=O)C=C1[C@@H]1CC1[C@H]1[C@H]3[C@@H]4C[C@H]4[C@@]4(CCC(=O)O4)[C@@]3(C)CC[C@H]12` (some centres undefined), the Potency entry in [1], in assay [2], in [3], in assay [4], in assay [9] and in assay [6] was “inactive” in each case. For the same compound, the Potency entry in assay [7] and in [8] was “inactive” each time.
Turning to `CCCCOCCOc1nc(-c2ccc(C(=O)O)c(F)c2)sc1C`, the Potency entry in assay [1], in assay [2], in assay [3], in assay [4], in [9] and in [6] was “inactive” each time. Also, the Potency result in assay [7] and in assay [11] was “inactive” in each case.
On to `Nc1nc(=O)n([C@H]2CSC(CO)O2)cc1F` (some centres undefined), for which the Potency entry in assay [1], in [2], in [3], in [4] and in assay [9] was “inactive” each time.
Turning to `Cn1cc(C=C2C(=O)Nc3cccnc32)c2ccccc21`, the Potency in assay [1] is 7430 nM (active); in [2] it was 9350 nM (active); in assay [4], 9350 nM (active); in assay [9], 23500 nM (active). Moreover, the Potency entry in assay [3] was “inactive”.
`Cn1cc(C=CC(=O)c2cccc(F)c2)cc1C=CC(=O)NO`: the Potency entry in assay [1], in assay [2], in assay [3], in [4], in [9] and in assay [7] was “inactive” in each case. Further, in assay [8], the Potency result was “inactive”.
In the case of `Cc1ccc([N+](=O)[O-])cc1S(=O)(=O)N(C)N=Cc1cnc2ccc(Br)cn12`, the Potency in assay [1] is 93.5 nM (active); in [2], 105 nM (active); in [3] it was 52.6 nM (active); in [4], 166 nM (active); in assay [9], 132 nM (active); in assay [6], 59 nM (active). In addition, the results for the Potency in assay [7] and in [8] were 66.2 nM (active) and 83.3 nM (active), respectively.
`Fc1ccc(C(c2ccc(F)cc2)N2CCN(CC=Cc3ccccc3)CC2)cc1`: the Potency entry in assay [1], in assay [2], in [3], in [4], in [5] and in assay [6] was “inactive” in each case. Also, the Potency result in assay [7] is “inactive”.
Regarding `O=C(c1ccc(F)c(F)c1Nc1ccc(I)cc1F)N1CC(O)([C@H]2CCCCN2)C1`, the Potency in [1] was 743 nM (active); in assay [2], 743 nM (active); in [3] it was 526 nM (active); in assay [4], 8330 nM (active); in assay [9], 8330 nM (active). Further, the Potency result in [6] was “inactive”.
As for `Cc1cc(SCc2sc(-c3ccc(C(F)(F)F)cc3)nc2C)ccc1OCC(=O)O`, the Potency entry in assay [1], in assay [2], in [3], in [4], in assay [9] and in assay [11] was “inactive” throughout.
With `CCN(CC)CCn1c(=O)c(Cc2ccc(OC)cc2)nc2ccccc21`, the Potency entry in assay [1], in assay [2], in assay [3], in [4], in assay [5] and in assay [6] was “inactive” in each case. Moreover, the Potency result in assay [7], in assay [8] and in [11] was “inactive” in each case. The activity (max response) in assay [10] is -3.48%.
For `CC=C1NC(=O)[C@H]2CSSCCC=C[C@H](CC(=O)N[C@H](C(C)C)C(=O)N2)OC(=O)[C@H](C(C)C)NC1=O`, the Potency is 41.8 nM (active) in assay [1]; 52.6 nM (active) in assay [2]; 37.2 nM (active) in assay [3]; 37.2 nM (active) in assay [4]; 37.2 nM (active) in assay [9]; 37.2 nM (active) in assay [6]. Besides, the Potency in [8] is 37.2 nM (active).
For the compound `Cc1ccc(/C=N/NC(=O)c2ccccc2Oc2ccccc2)o1`, the Potency entry in assay [1], in [2], in assay [3], in [4], in [5] and in assay [6] was “inactive” each time. For the same compound, the Potency result in [7] and in assay [11] was “inactive” each time. Moreover, the activity (max response) in assay [10] was -16.3%.
